Consider 24 compounds from PubChem BioAssay.

Each structure is given as a SMILES string. A number with no mark means an inactive call. Calls of active or inactive are those of the source.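 Rule for the calls, unless noted: active = normalized viability below 100% at a tested concentration; inactive = the rest.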

The nature of one test: drug combination growth inhibition, ovarian cancer – cell-based, oncology-focused library, rucaparib conditional, profiling panel (AID 1508598). As to conditions: patient-derived ovarian cancer cells, CellTiter-Glo viability, 144 h; at 5 µM; OCI-P5x cells; without rucaparib; hits give low values. On the technique in general: In ATP-based viability assays light output follows the ATP content of the culture.
For the compound `N[C@@H]1CCCN(c2c(/C=C3\SC(=O)NC3=O)cccc2-c2ccccc2)C1`, the viability (as a rule, a read-out of living cells in per cent, often relative to untreated cells) is 97.5% (active).
Same read-out and setting: for `C[C@@H]1C[C@H]2[C@@H]3CCC4=CC(=O)C=C[C@]4(C)[C@]3(F)[C@H](O)C[C@]2(C)[C@]1(O)C(=O)CO` the value was 101%; for `Cc1cc2c(C(=O)NC[C@H](C)c3ccccc3)c(O)c(O)cc2c(O)c1-c1c(C)cc2c(C(=O)NC[C@H](C)c3ccccc3)c(O)c(O)cc2c1O`, 9.17% (active).
Turning to `Nc1nc(F)nc2c1ncn2[C@H]1O[C@H](CO)[C@@H](O)[C@@H]1O`, the viability is 38.5% (active).
Still for that read-out and setting: then `COc1cccc2c1C(=O)c1c(O)c3c(c(O)c1C2=O)C[C@@](O)(C(=O)CO)C[C@H]3O[C@H]1C[C@H](N)[C@@H](O)[C@H](C)O1`, with 5.43% (active); and `C=C1/C(=C/C=C2\CCC[C@@]3(C)[C@H]2CC[C@H]3[C@H](C)/C=C/[C@@H](C)C(C)C)C[C@H](O)C[C@@H]1O`, with 103%; and `CO[C@H]1C[C@H]2CC[C@@H](C)[C@@](O)(O2)C(=O)C(=O)N2CCCC[C@H]2C(=O)O[C@H]([C@H](C)C[C@@H]2CC[C@H](OP(C)(C)=O)[C@H](OC)C2)CC(=O)[C@H](C)/C=C(\C)[C@@H](O)[C@@H](OC)C(=O)[C@H](C)C[C@H](C)/C=C/C=C/C=C/1C`, with 59.8% (active).
On the same count and under the same terms, for `C=CCNC1=C2C[C@@H](C)C[C@H](OC)[C@H](O)[C@@H](C)/C=C(\C)[C@H](OC(N)=O)[C@@H](OC)/C=C\C=C(\C)C(=O)NC(=CC1=O)C2=O` the value was 1.94% (active); for `CC[C@]1(O)C[C@@H]2CN(CCc3c([nH]c4ccccc34)[C@@](C(=O)OC)(c3cc4c(cc3OC)N(C=O)[C@@H]3C45CCN4CC=C[C@](CC)([C@H]45)[C@H](OC(C)=O)[C@]3(O)C(=O)OC)C2)C1` (some centres undefined), 13.1% (active).
The same measure, in the same setting: then `COc1cccc2c1C(=O)c1c(O)c3c(c(O)c1C2=O)C[C@@](O)(C(C)=O)C[C@H]3O[C@H]1C[C@H](N)[C@H](O)[C@H](C)O1`, with 3.15% (active); and `CCOc1ccc(Cc2cc([C@@H]3O[C@H](CO)[C@@H](O)[C@H](O)[C@@H]3O)ccc2Cl)cc1`, with 109%.
Consider `CC(=O)[C@]1(O)Cc2c(O)c3c(c(O)c2[C@H](O[C@H]2C[C@H](N)[C@H](O)[C@H](C)O2)C1)C(=O)c1ccccc1C3=O`, for which the viability was 3.64% (active).
On the same count and under the same terms, for `CCC1=CC2CN(C1)Cc1c([nH]c3ccccc13)[C@@](C(=O)OC)(c1cc3c(cc1OC)N(C)[C@H]1[C@@](O)(C(=O)OC)[C@H](OC(C)=O)[C@]4(CC)C=CCN5CC[C@@]31[C@H]54)C2` (some centres undefined) the value was 8.33% (active); for `CC(=O)O[C@H]1C(=O)[C@@]2(C)C([C@H](OC(=O)c3ccccc3)[C@]3(O)C[C@H](OC(=O)[C@H](O)[C@@H](NC(=O)c4ccccc4)c4ccccc4)C(C)=C1C3(C)C)[C@]1(OC(C)=O)CO[C@@H]1C[C@H]2O` (some centres undefined), 17% (active).
On the same count and under the same terms, then `CO[C@H]1C[C@H]2CC[C@@H](C)[C@@](O)(O2)C(=O)C(=O)N2CCCC[C@H]2C(=O)O[C@H]([C@H](C)C[C@@H]2CC[C@H](OC(=O)C(C)(CO)CO)[C@H](OC)C2)CC(=O)[C@H](C)/C=C(\C)[C@@H](O)[C@@H](OC)C(=O)[C@H](C)C[C@H](C)/C=C/C=C/C=C/1C`, with 54.1% (active); and `CO[C@H]1/C=C\C=C(\C)C(=O)NC2=CC(=O)C(NCCN(C)C)=C(C[C@@H](C)C[C@H](OC)[C@H](O)[C@@H](C)/C=C(\C)[C@@H]1OC(N)=O)C2=O`, with 2.66% (active); and `CC(C)(C(=O)NCC(F)(F)C(F)(F)F)C(=O)N[C@H]1C(=O)Nc2ccccc2-c2ccccc21`, with 76.9% (active).
As for `CC1(C)O[C@@H]2C[C@H]3[C@@H]4CCC5=CC(=O)C=C[C@]5(C)[C@]4(F)[C@H](O)C[C@]3(C)[C@@]2(C(=O)CO)O1`, the viability is 90.4% (active).

A further test can be described thus: galactose survival enhancers in mitochondrial complex I cybrids – cell-based, galactose medium, ATP luminescence, primary screen (AID 1645843;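 active = z-score of at least 1.8 in each of two replicates, scored against plate mean and spread of sample wells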;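 note: positive z means more ATP and so rescue of galactose-driven cybrid death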). The settings on record: complex I mutant cybrid cells, 72 h, hits give high values.
Regarding `COCC(=O)Nc1c(C(=O)OC)n(CCC(C)C)c2ncc(NC(C)CCn3cccn3)cc12` (centres undefined), the z-score was -0.21.
The same measure, in the same setting: then `CN(Cc1cscn1)C(=O)c1nn(CC2CC2)c2c1CN(C(=O)Cn1cnc3ccccc31)CC2`, with -0.19; and `CCOC(=O)c1nn(Cc2ccc(OC)cc2)c2c1CN(C(=O)CSc1ncccn1)CC2`, with 0.665; and `O=C(NCc1cccc(F)c1)N[C@H]1C[C@H]2C(=O)N[C@@H](COCc3ccccc3)C(=O)N2C1`, with -0.285.
Same read-out and setting: for `CC(C)C[C@H]1C(=O)N2CCN(Cc3cnn(-c4ccccc4)c3)C[C@@H]2C(=O)N1C` the value was -0.345.
The same measure, in the same setting: then `CN(C)CCCNC(=O)[C@@H]1C[C@H](CN2CCOCC2)CN(Cc2ccc3ccccc3c2)C1`, with 0.05.
